ChEMBL document CHEMBL4808148, “HDAC6 screening dataset using tau-based substrate in an enzymatic assay yields selective inhibitors and activators” (2021)
The campaign covered roughly 5,600 compounds. About 390 (7%) showed an effect of 50% or more. This is one part of a sample in which strong results are shown more often than they occur.

The compounds below were run against T1, Protein deacetylase HDAC6 (Homo sapiens) (UniProt Q9UBN7). Conditions: at 10 µM.
T1 sequence (whole entry): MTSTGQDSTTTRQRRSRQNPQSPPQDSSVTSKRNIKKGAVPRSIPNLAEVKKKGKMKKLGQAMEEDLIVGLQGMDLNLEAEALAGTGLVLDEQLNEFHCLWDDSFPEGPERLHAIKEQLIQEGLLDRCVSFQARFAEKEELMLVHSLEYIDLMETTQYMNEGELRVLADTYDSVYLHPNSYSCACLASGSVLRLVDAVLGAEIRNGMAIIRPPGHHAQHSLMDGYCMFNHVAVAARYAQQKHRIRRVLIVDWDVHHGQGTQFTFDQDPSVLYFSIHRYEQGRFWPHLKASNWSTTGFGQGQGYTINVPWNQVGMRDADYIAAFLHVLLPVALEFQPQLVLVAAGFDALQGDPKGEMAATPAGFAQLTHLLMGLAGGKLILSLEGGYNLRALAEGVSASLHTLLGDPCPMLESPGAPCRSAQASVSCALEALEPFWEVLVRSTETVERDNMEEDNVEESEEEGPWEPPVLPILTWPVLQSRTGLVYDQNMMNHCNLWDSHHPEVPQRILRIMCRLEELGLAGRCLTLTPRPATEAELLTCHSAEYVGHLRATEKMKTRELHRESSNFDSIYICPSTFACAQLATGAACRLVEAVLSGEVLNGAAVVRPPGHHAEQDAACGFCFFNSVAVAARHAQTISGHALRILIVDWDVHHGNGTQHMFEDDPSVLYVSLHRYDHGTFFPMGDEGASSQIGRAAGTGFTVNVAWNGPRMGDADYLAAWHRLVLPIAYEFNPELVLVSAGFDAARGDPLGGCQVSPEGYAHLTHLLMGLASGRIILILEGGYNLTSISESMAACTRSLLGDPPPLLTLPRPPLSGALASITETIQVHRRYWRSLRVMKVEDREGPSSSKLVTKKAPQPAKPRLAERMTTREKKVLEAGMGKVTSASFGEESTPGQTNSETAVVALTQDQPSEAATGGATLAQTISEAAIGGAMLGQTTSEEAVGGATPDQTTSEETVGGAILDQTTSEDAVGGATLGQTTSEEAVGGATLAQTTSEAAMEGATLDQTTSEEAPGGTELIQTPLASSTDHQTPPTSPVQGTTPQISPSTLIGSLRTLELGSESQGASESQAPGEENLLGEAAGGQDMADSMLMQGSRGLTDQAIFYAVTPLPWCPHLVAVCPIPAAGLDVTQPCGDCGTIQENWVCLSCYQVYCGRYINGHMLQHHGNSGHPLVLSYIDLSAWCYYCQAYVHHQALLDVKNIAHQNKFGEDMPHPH

| SMILES | inhibition |
| --- | --- |
| O=C(O)CCCN1C(=O)c2cccc3cccc(c23)C1=O | -3.55% |
| Cc1cc(NC(=O)Nc2ccc(F)c(F)c2)n(-c2ccccc2)n1 | 23.6% |
| COc1cc(C[C@@H](CO)[C@H](CO)Cc2ccc(O)c(OC)c2)ccc1O | 21.1% |
| COc1ccc(COc2ccc(CC#N)cc2)cc1 | 28.5% |
| CC(C)[C@@H]1CC[C@@H](C)C[C@H]1O | 2.89% |
| Cn1ccc2cc(NC(=O)Nc3cccnc3)ccc21 | 88.1% |
| C#CCN[C@@H]1CCc2ccccc21 | 54% |
| O=C(NC1CCN(Cc2ccccc2)CC1)c1ccc(I)cc1 | 21.3% |
| Cc1nc2ccc(NC(=O)Nc3ccnc4cccnc34)cc2o1 | 76% |
| Clc1cccc2c1CN(C1=NCCN1)C2 | -3.56% |
| COc1ccc2[nH]c(C(=O)c3ccccc3)cc2c1 | 109% |
| N[C@@H]1CCN(O)C1=O | 19.6% |
| O=C(O)CCCCCCCC(=O)O | 29.8% |
| N[C@H]1CCN(O)C1=O | -4.15% |
| Nn1cnc2cc3ccccc3cc2c1=O | 17.4% |
| CN[C@@H]1[C@@H](O)[C@H](O[C@@H]2[C@@H](O)[C@H](O[C@H]3O[C@H](CN)[C@@H](O)[C@H](O)[C@H]3O)[C@@H](N)C[C@H]2NC(=O)[C@@H](O)CN)OC[C@]1(C)O | -4.97% |
| O=C(CN1CCNCC1)NC1CCCCC1 | 18.3% |
| CC(=O)Oc1ccccc1C(=O)Oc1ccccc1C(=O)O | 41% |
| C=Cc1cc(O)cc2nc(-c3ccc(O)c(F)c3)oc12 | -4.14% |
| CN(C)Cc1ccc(S(=O)(=O)n2ccc(/C=C/C(=O)NO)c2)cc1 | 101% |
| C=CC[N+]12CC[C@@]34c5ccccc5N5/C=C6/[C@H]7C[C@H]8[C@@]9(CC[N@@+]8(CC=C)C/C7=C/CO)c7ccccc7N(/C=C(/[C@@H](C[C@@H]31)/C(=C\CO)C2)[C@H]54)[C@@H]69 (stereo partly drawn) | 31.2% |
| CCCn1c(=O)c2nc(-c3ccccc3)[nH]c2n(CCC)c1=O | -5.2% |
| CC(C)c1ccc(CC(=O)N2CCC[C@@H](c3cccc(OC(C)(C)C(=O)O)c3)C2)cc1 | 24.2% |
| COc1ccc(O)cc1 | 19.4% |
| Clc1ccc2c(NCCNc3ccnc4cc(Cl)ccc34)ccnc2c1 | 14.9% |
| O=c1ccc2cc3ccoc3cc2o1 | 17.5% |

| SMILES | inhibition |
| --- | --- |
| CNC(=O)c1ccc(C)c(-n2c(C)cc(OCc3ccc(F)cc3F)c(Br)c2=O)c1 | 72.6% |
| COc1cccc(OCCCN)c1-c1cc(Nc2cnc(C#N)cn2)n[nH]1 | -3.28% |
| CC(N)(C(=O)O)c1ccc(-c2nnn[nH]2)cc1 (stereo not drawn) | -2% |
| CC1=C(/C=C/C(=C/C=C/C(C)=C/C(=O)O)c2ccc(C)cc2)C(C)(C)CCC1 | 32.2% |
| C[C@@H]([C@@H](O)c1ccc(O)cc1)N1CCC(O)(c2ccccc2)CC1 | 14.2% |
| CCC(C)(C)C(=O)C(=O)N1CCC[C@H]1C(=O)OCCCc1cccnc1 | -5.62% |
| CC1(C)CC(Oc2ccc(-c3ccc(-c4cn[nH]c4)cc3O)nn2)CC(C)(C)N1 | 8.09% |
| CN[C@@H](C)[C@H]1[C@H](O)C[C@@]2(C)[C@@H]3CC[C@H]4C(C)(C)[C@@H](NC)CC[C@@]45C[C@@]35CC[C@]12C | -3.38% |
| O=C1c2ccccc2-n2c1nc1ccccc1c2=O | 104% |
| O=C(/C=C/c1ccc(O)c(O)c1)c1ccc(O)cc1O | 97.5% |
| O=c1cc(N2CCOCC2)oc2c(-c3cccc4c3sc3ccccc34)cccc12 | -7.08% |
| O=C1OC(OC(=O)c2cccnc2Nc2cccc(C(F)(F)F)c2)c2ccccc21 (stereo not drawn) | 4.26% |
| O=C1CNC(=O)CN1 | 16.6% |
| CCCC(=O)C1(c2ccccc2)CCN(C(=O)[C@@H](Cc2ccc(OC)cc2)NC(=O)[C@@H](N)Cc2cncn2C)CC1 | 4.5% |
| CC(C)C[C@H](NC(=O)CNC(=O)[C@H](Cc1ccc(O)cc1)NC(=O)[C@H](CO)NC(=O)[C@H](Cc1c[nH]c2ccccc12)NC(=O)[C@H](Cc1cnc[nH]1)NC(=O)[C@@H]1CCC(=O)N1)C(=O)N[C@@H](CCCNC(=N)N)C(=O)N1CCC[C@H]1C(=O)NCC(N)=O | 18.4% |
| O=C(O)c1cc2ccccc2s1 | 36% |
| CCN(CC)CCOC(=O)C(Cc1cccc2ccccc12)CC1CCCO1 (stereo not drawn) | 2% |
| Cc1ccc([C@@H]2O[C@H](CO)[C@@H](O)[C@H](O)[C@H]2O)cc1Cc1ccc(-c2ccc(F)cc2)s1 | -5.59% |
| O=C(O)c1cc(O)c2c(Cl)cc(Cl)cc2n1 | 6.69% |
| Cc1ccc(C(=O)Nc2ccc(CN3CCN(C)CC3)c(C(F)(F)F)c2)cc1C#Cc1cnc2cccnn12 | 32.8% |
| Oc1nc(O)c2cn[nH]c2n1 | 9.68% |
| C1CCN2C[C@H]3C[C@H](CN4CCCC[C@@H]34)[C@H]2C1 | 30.9% |
| CCCn1c(=O)c2nc(C34CC5CC(CC3C5)C4)[nH]c2n(CCC)c1=O | 2.81% |
| CC(C)(O)CNc1nc(Nc2ccnc(C(F)(F)F)c2)nc(-c2cccc(C(F)(F)F)n2)n1 | 36.2% |
| CCCCC/C=C\C/C=C\C/C=C\CCCCC(=O)O | 20.4% |
| O=C1CC2(CCCC2)CC(=O)N1CCCCNCC1COc2ccccc2O1 (stereo not drawn) | 18.1% |

| SMILES | inhibition |
| --- | --- |
| COC(=O)c1ccccc1-c1c2ccc(N)cc2[o+]c2cc(N)ccc12 | 2.6% |
| C=C[C@@](C)(/C=C/c1ccc(O)cc1)CCC=C(C)C | 38.3% |
| CC1(C)C(=O)N=C2C1=C(O)C(=O)c1ccccc12 | 24.8% |
| Cc1cccc(Nc2cc(Cl)nc(SCC(=O)O)n2)c1C | 9.22% |
| COc1ccc(-c2coc3cc(O)cc(O)c3c2=O)cc1 | 100% |
| O=C1c2c(O)cc(O)cc2O[C@H](c2cc(O)c(O)c(O)c2)[C@H]1O | -0.55% |
| COC(=O)Nc1ccc2[nH]cc(CCNC(C)=O)c2c1 | 44.5% |
| CCC[C@@H](NC(=O)N1C(=O)C(CC)(CC)[C@@H]1Oc1ccc(C(=O)N2CCN(C)CC2)cc1)c1ccc2c(c1)OCO2 | 9.19% |
| COc1ccc(-c2nc3cc(C4=NNC(=O)CC4C)ccc3[nH]2)cc1 (stereo not drawn) | 87.1% |
| O=C(Nc1cccc2cccnc12)c1ccc(N2C(=O)[C@@H]3[C@H](C2=O)[C@H]2C=C[C@@H]3C2)cc1 | -1.4% |
| C[C@H](NC[C@H](O)CP(=O)(O)Cc1ccccc1)c1ccc(Cl)c(Cl)c1 | -2.08% |
| COc1cc2c(cc1OC)-c1cc3nc4ccccc4nc3n1C(C)(C)C2 | 19.3% |
| Cn1cnc2[nH]c(=O)[nH]c(=O)c21 | 9.47% |
| CN1c2cc3c(cc2N=C(c2ccc(C(=O)O)cc2)c2ccccc21)C(C)(C)CCC3(C)C | 27.7% |
| N#C/C(=C\c1ccc(O)c(O)c1)C(=O)Nc1ccccc1 | 89% |
| CCOC(=O)c1ccc(OCCC2CCN(c3ccc(C)nn3)CC2)cc1 | 19.2% |
| COC(=O)C1=C(C)NC(C)=C(C(=O)O[C@@H]2CCCN(Cc3ccccc3)C2)[C@@H]1c1cccc([N+](=O)[O-])c1 | 16.7% |
| C#C[C@]1(O)CC[C@H]2[C@@H]3CCC4=CC(=O)CC[C@@H]4[C@H]3CC[C@@]21CC | -8.51% |
| CC(C)[C@H]1c2ccc(F)cc2CC[C@@]1(CCN(C)CCCc1nc2ccccc2[nH]1)OC(=O)C1CC1 | 15.1% |
| CCCCCCCCCCCCCC(=O)OC(C)C | 30.5% |
| c1ccc(NCc2ccc(CNc3ccccn3)cc2)nc1 | -9.35% |
| O=C(CN1CCN(C(=O)c2ccco2)CC1)Nc1cc(C(F)(F)F)ccc1Cl | 18.3% |
| CS(=O)(=O)Nc1ccc([N+](=O)[O-])cc1Oc1ccccc1 | 1.72% |
| COc1c(OCCCN2CCOCC2)ccc2c1N=C(NC(=O)c1cnc(N)nc1)N1CCN=C21 | 8.29% |
| O=C(O)c1cccnc1Nc1cccc(C(F)(F)F)c1 | 74.8% |
| CN(C)CCCN1c2ccccc2CCc2ccc(Cl)cc21 | 7.48% |

| SMILES | inhibition |
| --- | --- |
| Cc1nn(-c2ccccc2)c(C)c1/C=N/N1CCN(Cc2ccccc2)CC1 | 9.22% |
| O=C(O)CCC(=O)c1ccc(-c2ccccc2)cc1 | 58.7% |
| CC(=O)Oc1ccccc1C(=O)O | 2.2% |
| CC(C)(C)C(O)/C=C/c1ccc2c(c1)OCO2 (stereo not drawn) | 15.9% |
| N#CN=C(NCCCCCCOc1ccc(Cl)cc1)Nc1ccncc1 | -6.3% |
| COC(=O)c1cnn(-c2ccc(F)cc2F)c1/C=N/NC(=S)NC(C)(C)C | 0.12% |
| CN[C@@H]1CCc2[nH]c3ccc(C(N)=O)cc3c2C1 | 9.03% |
| O=C(NC1CC1)c1cc(-c2cccs2)on1 | 75.4% |
| CCOC(=O)c1ccc(N)cc1 | 16.9% |
| CCCOc1ccc(Br)cc1-c1cc(-c2ccc(Cl)cc2)[nH]c1-c1ccncc1 | 4.47% |
| C#Cc1cccc(Nc2ncnc3cc(OCCOC)c(OCCOC)cc23)c1 | 32.3% |
| O=C(/C=C/c1ccc2c(c1)OCO2)N1CCCCC1 | 97.2% |
| CC(C)NC(=O)c1ccc(C#Cc2ccncc2)cn1 | -5.33% |
| C#Cc1cnc2nc(O)n(C(CC)CC)c2n1 | -6.31% |
| CCC(=O)OCC(=O)C1(OC(=O)CC)C(C)CC2C3CCC4=CC(=O)C=CC4(C)C3(Cl)C(O)CC21C (stereo not drawn) | 5.48% |
| O=[N+]([O-])c1cc2nc(O)c(O)nc2cc1[N+](=O)[O-] | -5.28% |
| COc1cccc([C@@H](C)NCCCc2ccccc2Cl)c1 | 2.6% |
| NS(=O)(=O)c1nn2cc(-c3ccccc3)nc2s1 | 96.2% |
| CC[C@H](C)[C@H](N)C(=O)O | 9.28% |
| CC(C)C(=O)OC[C@@]1(N=[N+]=[N-])O[C@@H](n2ccc(N)nc2=O)[C@H](OC(=O)C(C)C)[C@@H]1OC(=O)C(C)C | 10.6% |
| NC(=O)c1cnc2[nH]ccc2c1N[C@H]1C2CC3CC1C[C@](O)(C3)C2 | 15.9% |
| O=C1NC(=O)C(c2ccccc2[N+](=O)[O-])=C1Nc1ccc(O)c(Cl)c1 | 3.99% |
| N=C(N)NCc1cccc(I)c1 | 13.7% |
| O=C1Nc2ccc(I)cc2C1=Cc1cc(Br)c(O)c(Br)c1 | 72.9% |
| CC(N)CCCC(C)(C)O (stereo not drawn) | 6.48% |
